Source: PubChem BioAssay AID485347 (National Center for Advancing Translational Sciences (NCATS), 2010)
Screen size: about 340,000 compounds; about 1,200 (0.35%) were called active. The full list was thinned out, with actives kept by preference. Unmarked numbers belong to inactive results.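 The calls were made as follows: active = potentiation over 3 SD above the plate norm (cut at about 30% in these data); inactive = the rest.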

The compounds below were run against D(2) dopamine receptor (Homo sapiens) (UniProt P14416) (assay: HTS Assay for Positive Allosteric Modulators of the Human D2 Dopamine Receptor: Primary Screen for Potentiators). Conditions: HEK293 T-REx D2, calcium flux, EC20 dopamine potentiation; at 10 µM; hits give high values.
D(2) dopamine receptor (Homo sapiens), sequence (P14416 whole entry, looked up): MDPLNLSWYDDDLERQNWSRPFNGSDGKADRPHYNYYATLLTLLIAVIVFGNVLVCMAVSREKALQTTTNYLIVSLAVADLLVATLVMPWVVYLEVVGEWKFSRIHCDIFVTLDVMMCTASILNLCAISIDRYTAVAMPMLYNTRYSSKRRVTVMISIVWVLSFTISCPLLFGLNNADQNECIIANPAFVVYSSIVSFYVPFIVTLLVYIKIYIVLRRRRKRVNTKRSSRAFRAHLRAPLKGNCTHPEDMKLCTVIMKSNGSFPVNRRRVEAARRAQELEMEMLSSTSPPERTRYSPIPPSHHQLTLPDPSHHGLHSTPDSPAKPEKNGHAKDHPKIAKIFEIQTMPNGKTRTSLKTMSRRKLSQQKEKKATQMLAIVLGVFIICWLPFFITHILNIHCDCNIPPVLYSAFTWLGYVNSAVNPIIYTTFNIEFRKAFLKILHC
Procedure, shortened: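 Using a no-wash calcium dye in inducible, force-coupled HEK293 Trex cells expressing D2, we tracked fluorescence each second for 180 s after compound, then for 180 s after EC20 dopamine to detect augmented signalling.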
Also: 0% is about no effect.

Which potentiation does the source give for `COCc1c(C(=O)N/N=C/C2CC=CCC2)nnn1-c1nonc1N` (configuration not stated) here?
The potentiation was 5.51%.

For `CC1CC(C)CN(CCCNC(=O)c2csc3c2CCCCC3)C1` (configuration not stated), which potentiation is on record?
Its potentiation is 30.4% (active).

For `Nc1nc(NCCCN2CCOCC2)nc(Nc2ccccc2)c1[N+](=O)[O-]`, which potentiation is on record?
Its potentiation is -1.17%.

With `Cc1cccc(NC(=O)C2CCN(S(=O)(=O)c3c(C)noc3/C=C/c3ccco3)CC2)c1` as the compound, how does the potentiation read?
The potentiation was 2.71%.

For `Cc1ccc(-n2cnc3cc(C(=O)NCCC4=CCCCC4)ccc32)cc1Cl`, which potentiation is on record?
Its potentiation is 9.63%.

How did the potentiation turn out when `CSc1ccc(CCNC(=O)c2ccc3c(c2)nc2n3CCOC2)cc1` was run?
Its potentiation is 8.52%.

With `CCc1ccc(CNC(=O)c2ccc(CS(=O)c3ccc(Br)cc3)o2)cc1` (configuration not stated) as the compound, how does the potentiation read?
The potentiation was 3.07%.

Which potentiation does the source give for `O=C(NCc1ccccn1)c1c(O)c2c([nH]c1=O)CCCC2` here?
Its potentiation is 4.39%.

Which potentiation does the source give for `CCOC(=O)CN1CCC(c2ccccc2)CC1` here?
Its potentiation is -9.51%.

`CCOC(=O)C1CCN(Cc2nnc(-c3cccc(Br)c3)o2)CC1` was tested. Which potentiation did it give?
The potentiation was -5.55%.

For `Cc1ccccc1-c1nc(SCC(=O)N(C)c2ccccc2)c2c(=O)n(C)c(=O)n(C)c2n1`, which potentiation is on record?
Its potentiation is -12.5%.

How did the potentiation turn out when `Cc1ccc(N2CCN(C(=O)CCc3c(C)nc4c(c3C)c(=O)n(C)c(=O)n4C)CC2)c(C)c1` was run?
The potentiation was -0.454%.

How did the potentiation turn out when `COc1cc(Cl)c(C)cc1NC(=O)CN1CCCCCC1` was run?
The potentiation was -1.62%.

Which potentiation does the source give for `N#Cc1ccc(-c2cccs2)nc1SCc1ccc(Br)cc1` here?
Its potentiation is -0.921%.

Which potentiation does the source give for `CN(c1ccc(C(=O)NCc2ccccn2)cc1)S(C)(=O)=O` here?
Its potentiation is 42.4% (active).

Which potentiation does the source give for `COc1cc(OC)cc(C(=O)Nc2cc3nn(-c4ccccc4)nc3cc2Cl)c1` here?
Its potentiation is 29.9%.

With `O=C(COc1ccc(Cl)cc1)N1CCN(S(=O)(=O)c2ccc(Cl)cc2)CC1` as the compound, how does the potentiation read?
The potentiation was -3.15%.

`CCCN(CCC)CCNC(=O)c1ccc2c(c1)NC(=O)C(CS(=O)(=O)Cc1cccc(Br)c1)N2` (configuration not stated) was tested. Which potentiation did it give?
Its potentiation is 0.677%.

How did the potentiation turn out when `COC(=O)c1cnc(N2CCN(c3ccccc3OC)CC2)c2ccccc12` was run?
The potentiation was 3.09%.

With `CCOc1ccc(CCNC(=O)c2csc3c2CCCCC3)cc1` as the compound, how does the potentiation read?
The potentiation was -0.665%.

How did the potentiation turn out when `CCN(CC(=O)NCCc1ccccc1)S(=O)(=O)c1ccccc1` was run?
The potentiation was 13.4%.

With `CCCCNC(=S)NNC(=O)c1cc(C)on1` as the compound, how does the potentiation read?
The potentiation was 37% (active).

Which potentiation does the source give for `COc1cc(Cl)c(NC(=O)C(NS(=O)(=O)c2cccs2)C(C)C)c(OC)c1` (configuration not stated) here?
The potentiation was -0.155%.

With `Cc1cc(C)cc(-n2c(SCC(=O)NCC3CCCO3)nc3c([nH]c4ccccc43)c2=O)c1` (configuration not stated) as the compound, how does the potentiation read?
The potentiation was -6.86%.

Which potentiation does the source give for `C=CCN1C(=O)C2(OCCCO2)c2cccc(Cl)c21` here?
The potentiation was 9.19%.

`CCc1nn(CC(=O)Nc2cccc(C)c2C)c(=O)c2cc3sccc3n12` was tested. Which potentiation did it give?
The potentiation was 8.71%.

`CC(C)(C)NS(=O)(=O)c1ccc(NC(=O)C2CCCO2)cc1` (configuration not stated) was tested. Which potentiation did it give?
The potentiation was 5.45%.

With `COc1ccc(S(=O)(=O)c2cn(C)c3cc(N4CCCCC4)c(F)cc3c2=O)cc1` as the compound, how does the potentiation read?
The potentiation was -4.51%.

`COc1ccc(NC(C)=O)cc1NC(=O)CN1CCN(c2ccc(F)cc2)CC1` was tested. Which potentiation did it give?
Its potentiation is -0.119%.

`Cc1ccc(NC(=O)CSc2nnc3[nH]c(=O)cc(C)n23)cc1Cl` was tested. Which potentiation did it give?
Its potentiation is -5%.

With `Cc1ccc2c(=O)c(C(=O)c3ccc(F)cc3)cn(CC(=O)NC3CCCCC3)c2n1` as the compound, how does the potentiation read?
Its potentiation is -9.33%.

How did the potentiation turn out when `COc1cc(OC)c(C(=O)OCC(=O)N2CC(=O)Nc3ccccc32)cc1OC` was run?
Its potentiation is 35.4% (active).

`CCc1ccc(C2C(C(=O)Nc3ccccc3)=C(C)Nc3c(C(=O)Nc4ccc(C)cc4)cnn32)cc1` (configuration not stated) was tested. Which potentiation did it give?
The potentiation was 4.34%.

How did the potentiation turn out when `CCN(CC(=O)Nc1ccccc1OC)C(=O)Cn1cnc2ccccc2c1=O` was run?
The potentiation was 11.8%.

How did the potentiation turn out when `Cc1ccc(CNC(=O)C2CC(=O)N(C3CCCCCCC3)C2)cc1` (configuration not stated) was run?
Its potentiation is 7.03%.

Which potentiation does the source give for `CCC(C)n1[nH]c(=O)c2c(C)cc(C)nc21` (configuration not stated) here?
Its potentiation is 1.22%.

`Nc1nc(NCC2CCCO2)nc(Nc2ccccc2F)c1[N+](=O)[O-]` (configuration not stated) was tested. Which potentiation did it give?
Its potentiation is 31.9% (active).

How did the potentiation turn out when `C=CCn1c(-c2ccc(Cl)cc2)ccc(C#N)c1=O` was run?
Its potentiation is 40.5% (active).

For `CCc1ccc(NC(=O)CCNS(=O)(=O)c2cccs2)cc1`, which potentiation is on record?
The potentiation was 13.5%.

For `COc1ccccc1N1CCN(c2ncnc3sc(C)c(-c4ccccc4)c23)CC1`, which potentiation is on record?
The potentiation was 37.8% (active).

With `CCCCS(=O)(=O)c1oc(-c2cccs2)nc1S(=O)(=O)c1ccccc1` as the compound, how does the potentiation read?
Its potentiation is 3.55%.

With `Cc1ccc(S(=O)(=O)NCCC(=O)Nc2cccc(S(N)(=O)=O)c2)cc1C` as the compound, how does the potentiation read?
Its potentiation is -4.48%.

How did the potentiation turn out when `Cc1ccc(C(=O)CSc2nc3ccccc3c(=O)n2N)o1` was run?
Its potentiation is 2.64%.

How did the potentiation turn out when `O=C(Nc1ccc(-c2nnc(-c3ccccc3)o2)cc1)C1CCCO1` (configuration not stated) was run?
The potentiation was 15.5%.

How did the potentiation turn out when `CN1CCN(C2(CNC(=O)COc3ccc(C(C)(C)C)cc3)CCCCC2)CC1` was run?
Its potentiation is -18.8%.

For `CCc1nn(CC(=O)N2CCN(c3cccc(C(F)(F)F)c3)CC2)c(=O)c2cc3occc3n12`, which potentiation is on record?
Its potentiation is 4.66%.

For `O=C(NCCCN1CCN(c2cccc(Cl)c2)CC1)c1nnc(Cc2ccc(F)cc2Cl)o1`, which potentiation is on record?
The potentiation was -20.3%.

How did the potentiation turn out when `CC(C)c1ccc(C(=O)NCCCc2ccccc2)cc1` was run?
Its potentiation is -14.7%.

`COc1cccc(CNC(=O)c2ccc3c(Cl)c4c(nc3c2)CCCC4)c1` was tested. Which potentiation did it give?
The potentiation was -3.62%.

How did the potentiation turn out when `O=C(NCCc1ccc(F)cc1)c1ccc2nccnc2c1` was run?
The potentiation was 1.21%.

How did the potentiation turn out when `CCOC(=O)c1ccc(NC(=O)c2csc3c2CCCCC3)cc1` was run?
Its potentiation is 1.32%.

How did the potentiation turn out when `Cc1cccc(NC(=O)c2ccc3nc(C(C)C)oc3c2)c1C` was run?
Its potentiation is -11.3%.

`Cc1cccc(OCCC(=O)Nc2cc(S(=O)(=O)N3CCCCC3)ccc2N2CCOCC2)c1` was tested. Which potentiation did it give?
The potentiation was 38.1% (active).

`CCOC(=O)Cc1csc(NC(=O)CN(C)S(=O)(=O)c2ccc3c(c2)CCC(=O)N3)n1` was tested. Which potentiation did it give?
The potentiation was 43% (active).

`CC(C)c1ccc(NC(=O)NC2CCCCC2)cc1` was tested. Which potentiation did it give?
Its potentiation is 4%.

Which potentiation does the source give for `Cc1ccc(NC(=O)c2nc(S(=O)(=O)Cc3cccc(C)c3)ncc2Cl)cc1` here?
The potentiation was -4.73%.

With `CCCCNC(=O)c1cc(-c2ccc(Cl)c(Cl)c2)on1` as the compound, how does the potentiation read?
Its potentiation is -3.44%.

For `COc1ccc(C)cc1NC(=O)COCc1cc(-c2cccs2)on1`, which potentiation is on record?
Its potentiation is 3.43%.

How did the potentiation turn out when `CCOC(=O)N1CCC(c2cc(=O)n(-c3ccccc3)[nH]2)CC1` was run?
The potentiation was 49.5% (active).

For `Cc1cc(O)c(C(c2ccccc2)N2CCN(c3ccccc3F)CC2)c(=O)n1Cc1ccco1` (configuration not stated), which potentiation is on record?
The potentiation was -21.6%.

For `O=C(CCNC(=O)c1ccc(Br)cc1)NCCCc1ccccc1`, which potentiation is on record?
The potentiation was 33% (active).

How did the potentiation turn out when `O=C(Nc1ccc(Br)cc1)c1cc2nc(-c3ccccc3)cc(-c3ccccc3)n2n1` was run?
Its potentiation is -4.38%.

How did the potentiation turn out when `Cc1c(NC(=O)CSc2nnc(-c3cccnc3)n2N)c(=O)n(-c2ccccc2)n1C` was run?
The potentiation was 73.3% (active).

With `CCOc1ccc(NC(=S)N2CCC(N(C)CC3CCCO3)CC2)cc1` (configuration not stated) as the compound, how does the potentiation read?
The potentiation was -4.46%.

With `Cc1cccc(N2CCN(S(=O)(=O)c3ccc4[nH]c5c(c4c3)CCCCC5)CC2)c1C` as the compound, how does the potentiation read?
The potentiation was 2.56%.

With `CC12CCC(C(=O)N(NC(=O)c3ccccc3O)C1=O)C2(C)C` (configuration not stated) as the compound, how does the potentiation read?
Its potentiation is 13.8%.

Which potentiation does the source give for `O=C(COC(=O)/C=C/c1ccc(S(=O)(=O)N2CCCCCC2)cc1)NCc1ccccc1Cl` here?
The potentiation was -11.9%.
